Rtt109 HAT inh = inhibitors of C. albicans Rtt109/Vps75 HAT, primary screen, biochemical, ThioGlo CoA-SH fluorescence, plate reader; AID 540336, 2011; purified Rtt109/Vps75, 4 h; 330,000 compounds, 0.16% hits; Histone acetyltransferase RTT109 (Candida albicans (strain SC5314 / ATCC MYA-2876)), …; inhibition, % at 34.9 µM;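 active = inhibition of at least 50% in every replicate; inconclusive = best replicate reaches 50% inhibition but some replicates fall short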
ABHD5 PLIN5 PPI = ABHD5-PLIN5 interaction inhibitors, primary screen, cell lysate, split luciferase complementation, luminescence | Perilipin-5 (Homo sapiens) + 1-acylglycerol-3-phosphate O-acyltransferase ABHD5 (Homo … | Split G. princeps luciferase complementation, 4 h | inhibition, % at 4 µM | 360,000 compounds, 0.78% hits | AID 602281, 2012;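 active = inhibition above the mean inhibition across every tested compound plus 3 SD, cut at about 22% in these data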
Target sequence (Q00G26 whole entry, looked up): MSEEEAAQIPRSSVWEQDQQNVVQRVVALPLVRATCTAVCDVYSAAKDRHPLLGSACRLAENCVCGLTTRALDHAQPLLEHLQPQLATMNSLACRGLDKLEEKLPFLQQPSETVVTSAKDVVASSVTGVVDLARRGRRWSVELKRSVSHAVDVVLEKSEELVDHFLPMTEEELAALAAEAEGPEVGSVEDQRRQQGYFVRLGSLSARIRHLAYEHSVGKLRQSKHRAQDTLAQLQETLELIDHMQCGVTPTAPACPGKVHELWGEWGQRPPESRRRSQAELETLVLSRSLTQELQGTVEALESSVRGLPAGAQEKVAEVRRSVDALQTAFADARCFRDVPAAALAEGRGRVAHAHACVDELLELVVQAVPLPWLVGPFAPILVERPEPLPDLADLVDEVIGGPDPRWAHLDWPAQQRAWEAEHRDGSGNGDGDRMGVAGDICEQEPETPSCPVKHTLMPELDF
Target sequence (Q8WTS1 whole entry, looked up): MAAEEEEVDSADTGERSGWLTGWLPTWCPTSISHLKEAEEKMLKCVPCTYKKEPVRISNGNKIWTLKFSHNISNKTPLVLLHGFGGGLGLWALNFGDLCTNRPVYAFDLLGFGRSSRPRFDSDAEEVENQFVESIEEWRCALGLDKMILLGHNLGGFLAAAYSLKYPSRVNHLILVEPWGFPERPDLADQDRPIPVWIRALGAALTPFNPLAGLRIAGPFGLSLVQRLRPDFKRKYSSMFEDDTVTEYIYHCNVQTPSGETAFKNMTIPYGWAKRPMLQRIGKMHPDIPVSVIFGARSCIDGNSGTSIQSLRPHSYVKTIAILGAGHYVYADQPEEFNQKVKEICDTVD
ALR H2O2 inh = inhibitors of human ALR sulfhydryl oxidase, primary screen, biochemical, H2O2 detection, HRP-luminol luminescence, single point. FAD-linked sulfhydryl oxidase ALR (Homo sapiens), P55789. purified ALR, DTT oxidation. inhibition, % (concentration not given with the values). 290,000 compounds, 3.8% hits. AID 485317, 2010;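 active = mean replicate inhibition above about 79%, with every replicate also reaching it, limit read from the data; inconclusive = only one of the two criteria met; inactive = mean below limit and not every replicate reaching it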
LANA-H2A inh = blockers of LANA interaction with H2A/H2B – biochemical, FP readout, HTS, primary screen | 320,000 compounds, 0.6% hits | cell-free LANA-H2A/H2B peptide, fluorescence polarization | Protein LANA1 (Human herpesvirus 8 type P (isolate GK18)), Q9QR71 | inhibition, % (no concentration beside the values); in the data active = inhibition mostly above about 10%, no sharp cut-off; inactive = mostly below about 6.7%
PRMT1 inh = PRMT1 methyltransferase inhibitors, primary screen, biochemical, fluorescence polarization | Protein arginine N-methyltransferase 1 (Homo sapiens), Q99873 | recombinant PRMT1, activity-based probe fluorescence polarization | inhibition, % at 2.79 µM | 370,000 compounds, 1.3% hits;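 active = inhibition above about 21% made by adding two undisclosed values, limit read from the data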
rCAG binder = binders of r(CAG) RNA repeats, primary screen, biochemical, fluorescence; r(CAG) RNA repeat, TO-PRO-1 dye displacement fluorescence; inhibition, % at 3 µM; 370,000 compounds, 1.3% hits; AID 651821, 2012;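 active = inhibition above the plate cutoff, the mean of all test compounds on that plate plus 3 SD, cut at about 35% in these data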;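 also: higher means more dye released from RNA so lower well fluorescence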
Of the large screens only hits and unclear results are named; the others gave an inactive call. Hits are enriched below; roughly 5.9% of the tested compounds scored in any of these assays.

CCCCOC(=O)CSc1nc2c(c(=O)[nH]c(=O)n2C)n1C/C=C(\C)Cl	LANA-H2A inh 12 (no result: Rtt109 HAT inh)
COC(=O)[C@]12C[C@H](CC(=O)NCCCCc3ccccc3)C(=O)N(Cc3ccco3)C1=C[C@H](COCc1ccccc1)O[C@@H]2C	none (no result: Rtt109 HAT inh, ABHD5 PLIN5 PPI, ALR H2O2 inh, LANA-H2A inh)
CC(Oc1ccc(Br)cc1)C(=O)N(Cc1ccccc1)c1c(N)n(Cc2ccccc2)c(=O)[nH]c1=O (stereo not given)	none (no result: Rtt109 HAT inh, ALR H2O2 inh, LANA-H2A inh)
Cn1cc(SCC(=O)Nc2nccs2)c2ccccc21	ALR H2O2 inh 98
CCN(CC)CCn1c2c(c(SCC(=O)Nc3cc(OC)cc(OC)c3)nc1=O)CCC2	ALR H2O2 inh 96.2
Cc1ncc(CSCC(=O)Nc2cc(C(F)(F)F)ccc2Cl)c(CO)c1O	ALR H2O2 inh 94
CCC(C)NC(=O)[C@@H]1CSC2c3ccccc3C(=O)N21 (stereo not given in full)	PRMT1 inh 21
COCCNC(=O)/C(C#N)=C/c1cc(Br)c(O)c(OC)c1	ALR H2O2 inh 83
COC(=O)NCC(c1ccco1)N1CCN(c2ccc(F)cc2)CC1 (stereo not given)	ALR H2O2 inh 92
CC1(C)CC(=O)C(C=NCCc2ccccn2)=C(O)C1	none
COc1ccccc1N(CC(=O)NCCSCc1cccc(C)c1)S(=O)(=O)c1ccccc1	none
CCN(CC)S(=O)(=O)c1ccc(NC(=O)CSc2ncnc3ccccc23)cc1	ALR H2O2 inh 98
O=C(OCC#CCSc1nnc(-c2cccc3ccccc23)o1)c1cccc(F)c1	none (no result: Rtt109 HAT inh, ABHD5 PLIN5 PPI, ALR H2O2 inh, LANA-H2A inh, rCAG binder)
O=C(O)CC(Sc1ccc(Cl)cc1)C(=O)Nc1ccccc1 (stereo not given)	none (no result: Rtt109 HAT inh, ABHD5 PLIN5 PPI, ALR H2O2 inh, LANA-H2A inh)
O=C(N[C@@H](Cc1ccccc1)c1nc2ccccc2[nH]1)c1ccc([N+](=O)[O-])cc1	none (no result: Rtt109 HAT inh, ABHD5 PLIN5 PPI, ALR H2O2 inh, LANA-H2A inh)
Oc1ccccc1/C=N/Nc1ccccc1	ALR H2O2 inh 99
CCOC(=O)[C@]12CCC=C1N(Cc1ccccc1)C(=O)[C@H](CC(=O)NCc1ccc(C)o1)C2	PRMT1 inh 23 (no result: Rtt109 HAT inh, ALR H2O2 inh, LANA-H2A inh)
COc1cc(C)c(S(=O)(=O)N2CCCC2)cc1C(C)C	none
CCOc1cc(OCC)cc(C(=O)O)c1	none
CN(C)c1ccc(C2N3CC4(C)CN2CC(C)(C3)C4O)cc1 (stereo not given)	ALR H2O2 inh 99
Nc1nnc(SCC(=O)N2CCc3ccccc3C2)s1	none
C=C1[C@H](C)CN(S(=O)C(C)(C)C)[C@H]1CCO (stereo not given in full)	none (no result: Rtt109 HAT inh, ABHD5 PLIN5 PPI, ALR H2O2 inh, LANA-H2A inh)
COC[C@@H]1CCCN1c1cccc2c1S(=O)(=O)N1CC[C@H](C1)O2	none (no result: Rtt109 HAT inh, ABHD5 PLIN5 PPI, ALR H2O2 inh, LANA-H2A inh)
CCn1c(CN2CCOCC2)nnc1SCC(=O)Nc1ccccc1C	LANA-H2A inh 127
CCCCN(CCCNC(=O)CN1C(=O)COc2ccccc21)c1ccccc1	none
Cc1[nH]c2ccccc2c1Cc1n[nH]c(=S)n1C	none
CCOC(=O)C1CCCN(C2CC(=O)N(c3ccc(C)cc3)C2=O)C1 (stereo not given)	none
CC(C)N1C(=O)C2C(c3ccccc3O)NC(C)(C(=O)O)C2C1=O (stereo not given)	ALR H2O2 inh 89
O=S(=O)(c1ccc(F)cc1)n1c(CN2CCOCC2)nc2ccccc21	none (no result: Rtt109 HAT inh, ABHD5 PLIN5 PPI, ALR H2O2 inh, LANA-H2A inh)
COCCNC(=O)COC(=O)CSCc1nc2ccccc2s1	ALR H2O2 inh 98
COc1ccc(CC(/C=C/c2ccc(F)cc2)c2ccccc2)cc1 (stereo not given)	none (no result: Rtt109 HAT inh, ABHD5 PLIN5 PPI, ALR H2O2 inh, LANA-H2A inh)
COc1cc(/C=N/N=C2/NC(=O)C(c3ccccc3)S2)ccc1O (stereo not given)	ALR H2O2 inh 98.6
O=C(CCCN1C(=O)c2cccc3cccc(c23)C1=O)N1CCN(c2ccccc2O)CC1	none
C=CCn1c(SCc2ccc(C(=O)NCCO)cc2)nc2sc(C)c(C)c2c1=O	LANA-H2A inh 23 (no result: ALR H2O2 inh)
O=C(/C=C/[C@H]1O[C@@H](n2ccc(=O)[nH]c2=O)[C@H](O)[C@@H]1O)NCCc1c[nH]c2ccccc12	none (no result: Rtt109 HAT inh, ALR H2O2 inh, LANA-H2A inh)
CCOC(=O)c1c(N2CCN(c3ccccc3)CC2)cc(C)nc1C	ALR H2O2 inh 97
CCOc1ccccc1C(c1c(O)nc(SC)[nH]c1=O)c1c(O)nc(SC)[nH]c1=O	none (no result: Rtt109 HAT inh)
O=C(CCc1ccccc1)N1CCN(c2ccc(F)cc2)CC1	ALR H2O2 inh 86
O=C(NNC(=S)NC(=O)c1cccc([N+](=O)[O-])c1)c1ccc(O)cc1	ALR H2O2 inh 88 (no result: Rtt109 HAT inh)
O=C(NN=Cc1ccc(F)cc1)c1ccccc1NS(=O)(=O)c1cccs1	none (no result: ALR H2O2 inh)
COc1ccc(OC)c2sc(N(CCN(C)C)C(=O)/C=C/c3cccs3)nc12	ABHD5 PLIN5 PPI 22
CN(C)c1ccc(/C=N/NC(=O)Cn2nnc3ccccc32)cc1	ALR H2O2 inh 99
O=C(Cc1ccccc1)c1ccc(N2CCOCC2)cc1	none (no result: ALR H2O2 inh, LANA-H2A inh)
Cc1ccccc1OCCCC(=O)Nc1ccc2c(c1)OCO2	ALR H2O2 inh 98
O=C(CN1CCN(C(=O)c2ccco2)CC1)N1CCc2[nH]c3ccccc3c2C1	none (no result: Rtt109 HAT inh, ABHD5 PLIN5 PPI, PRMT1 inh, rCAG binder)
COc1ccc(NC(=O)c2cc(C3CCCCN3C(=O)c3ccccc3)on2)c(C)c1 (stereo not given)	none (no result: Rtt109 HAT inh, ALR H2O2 inh, LANA-H2A inh)
O=C(O)c1cc(Nc2cc(Cl)c3nonc3c2[N+](=O)[O-])ccc1O	ABHD5 PLIN5 PPI 23, PRMT1 inh 65
O=[N+]([O-])c1ccccc1/C=C/C=N/n1c(-c2ccccc2F)n[nH]c1=S	ALR H2O2 inh 98
COc1cc(/C=N/NS(=O)(=O)c2ccc3ccccc3c2)ccc1OCCN1CCOCC1	ALR H2O2 inh 99
CCCn1c(C(C)NC(=O)c2ccccc2)n[nH]c1=S (stereo not given)	ALR H2O2 inh 94
Cc1cccc(NC(=O)Nc2nnc([C@H]3C[C@H](O)[C@@H](CO)O3)s2)c1	none (no result: Rtt109 HAT inh, ALR H2O2 inh, LANA-H2A inh)
C/C=C/c1ccc(OCC(=O)O)c(OC)c1	none
CCn1c(SCC(=O)OCc2ccccc2)nc2c1c(=O)n(C)c(=O)n2C	ALR H2O2 inh 99
COc1cc(NC(=O)Cc2ccccc2)c(C(=O)O)cc1OC	none
CCc1nc2ccc(C(=O)N3CCCC(C(N)=O)C3)cn2c1N(C=O)CC (stereo not given)	none (no result: Rtt109 HAT inh, ALR H2O2 inh, LANA-H2A inh)
NC(=S)N/N=C/c1cccc(O)c1O	ALR H2O2 inh 98
O=C(c1ccco1)N1CCN(S(=O)(=O)c2ccc3[nH]c(=O)oc3c2)CC1	none (no result: ALR H2O2 inh)
Cc1ccc(C2=NN(C(=O)CCl)C(c3cccs3)C2)o1 (stereo not given)	ALR H2O2 inh 98
CN1CCN(c2nc(-c3ccccc3)c3cc(Cl)ccc3n2)CC1	none
COc1ccc(N2CCN(CCNC(=O)CCCn3c(=O)[nH]c4cc(Cl)ccc4c3=O)CC2)cc1	LANA-H2A inh 19 (no result: ALR H2O2 inh)
Cc1c(C(=O)OCC(=O)Nc2c(C)n(C)n(-c3ccccc3)c2=O)oc2ccccc12	ALR H2O2 inh 99
